Growth data for seven molecules are collected here from PubChem BioAssay (NCI).

Compounds without any hit were thinned out: in the full panel of roughly 83,000, 20% have a hit.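 Each cell line was grown in a 96-well plate and treated with one concentration of compound for 48 hours. Values below 10 were considered active.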 Unmarked numbers belong to inactive results. Calls of active or inactive are those of the source.

Test systems include HCT-15 colon; HT29 colon; SNB-75 CNS; SNB-19 CNS; U251 CNS; PC-3 prostate; SK-MEL-5 melanoma; UACC-62 melanoma; LOX IMVI melanoma; SK-MEL-28 melanoma; SK-MEL-2 melanoma; EKVX NSCLC; SN12C renal; UO-31 renal; TK-10 renal; ACHN renal; CAKI-1 renal; CCRF-CEM leukemia; MOLT-4 leukemia; A498 renal.
Experiment in all cases: NCI-60 one-dose screen, 48 h (100 = growth as untreated, 0 = no growth, -100 = all killed)
Holding throughout (conditions): 10 µM unless noted

On to `O=C(CCCCCCNC(=O)C(O)(O)C(F)(F)F)Nc1ncc(-c2ccc(Br)cc2)s1`, for which the growth in the assay on HCT-15 colon was 3.85% (active); in the assay on HT29 colon it was 1.78% (active); in the assay with SNB-75 CNS it was 35.9%; in the assay on SNB-19 CNS, 2.52% (active); in the assay on U251 CNS, -35.4% (active); with PC-3 prostate it was 10.5%. Further, the growth with SK-MEL-5 melanoma was -70.3% (active); with UACC-62 melanoma, -52.1% (active); in the assay on LOX IMVI melanoma, -89.7% (active); in the assay with SK-MEL-28 melanoma it was 3.46% (active); in the assay with SK-MEL-2 melanoma it was -27.3% (active); in the assay on EKVX NSCLC, 21.5%. The growth is 0.547% (active) in the assay with SN12C renal; -26.1% (active) with UO-31 renal; -20.2% (active) with TK-10 renal; -32.1% (active) in the assay on ACHN renal; -32.8% (active) in the assay with CAKI-1 renal; 18.4% in the assay with CCRF-CEM leukemia. The growth with MOLT-4 leukemia is 4.21% (active).
For `CN1CCN(c2ccc(Nc3nc(NCCNC(=O)c4ccccc4)c4sccc4n3)cc2)CC1`, the growth with HCT-15 colon is 20.7%; in the assay with HT29 colon, 4.23% (active); in the assay on SNB-75 CNS it was 81%; in the assay with SNB-19 CNS, 88.4%; with U251 CNS, 18.3%; in the assay with PC-3 prostate, 61.8%. The growth in the assay on SK-MEL-5 melanoma was 21.3%; with UACC-62 melanoma it was 53%; in the assay on LOX IMVI melanoma, 5.15% (active); in the assay on SK-MEL-28 melanoma, 59.5%; in the assay on SK-MEL-2 melanoma, 96.6%; with EKVX NSCLC, 97.3%. For the same molecule, the growth is 74% in the assay on SN12C renal; 66% in the assay with UO-31 renal; 137% in the assay on TK-10 renal; 54.6% in the assay on ACHN renal; 48.3% in the assay with CAKI-1 renal; 130% with A498 renal. For the same molecule, in the assay on MOLT-4 leukemia, the growth was 13.9%.
For the molecule `Cc1ccc2c(n1)C(=O)C(Cl)=C(Nc1ccc(C(=O)OC(C)(C)C)cc1)C2=O`, the growth with HCT-15 colon is -43.9% [9.25 µM] (active); in the assay on HT29 colon, 100% [9.25 µM]; with SNB-75 CNS it was 83.8% [9.25 µM]; with SNB-19 CNS, 83.8% [9.25 µM]; in the assay on U251 CNS it was 83.5% [9.25 µM]; in the assay on PC-3 prostate, 72.1% [9.25 µM]. Also, the growth is 87.6% [9.25 µM] in the assay with SK-MEL-5 melanoma; 87.1% [9.25 µM] with UACC-62 melanoma; -59.3% [9.25 µM] (active) in the assay on LOX IMVI melanoma; 82.5% [9.25 µM] in the assay with SK-MEL-28 melanoma; 116% [9.25 µM] in the assay with SK-MEL-2 melanoma; 76.5% [9.25 µM] with EKVX NSCLC. Also, the growth was 88% [9.25 µM] with SN12C renal; 46.4% [9.25 µM] with UO-31 renal; 83.9% [9.25 µM] in the assay with TK-10 renal; -21.5% [9.25 µM] (active) in the assay with ACHN renal; -34.8% [9.25 µM] (active) in the assay on CAKI-1 renal; -23.2% [9.25 µM] (active) in the assay on CCRF-CEM leukemia. Also, in the assay on MOLT-4 leukemia, the growth is -6.96% [9.25 µM] (active).
As to `O=C1C(SCc2ccccc2)=C(Cl)CN1c1ccc(Cl)cc1`, the growth with HCT-15 colon was 88.6%; in the assay with HT29 colon, 84.5%; with SNB-75 CNS, 103%; with SNB-19 CNS, 96.9%; with U251 CNS it was 86.3%; in the assay with PC-3 prostate, 107%. For the same molecule, the growth in the assay with SK-MEL-5 melanoma was 99.3%; in the assay with UACC-62 melanoma, 93.5%; in the assay on LOX IMVI melanoma it was 5.82% (active); in the assay with SK-MEL-28 melanoma, 88.1%; in the assay with SK-MEL-2 melanoma, 79.9%; in the assay on EKVX NSCLC, 106%. For the same molecule, the growth in the assay on SN12C renal is 100%; in the assay on UO-31 renal, -88.1% (active); with TK-10 renal, 111%; in the assay on ACHN renal, 98.1%; with CAKI-1 renal, 90.7%; in the assay with A498 renal, 114%. Besides, the growth with MOLT-4 leukemia is 68%.
Consider `Cc1ccc(S(=O)(=O)c2nc(-c3ccc(F)cc3)oc2S(C)(=O)=O)cc1`, for which the growth with HCT-15 colon is 13.4%; with HT29 colon, 55.1%; in the assay on SNB-75 CNS, 87.2%; in the assay on SNB-19 CNS, 91.4%; in the assay on U251 CNS it was 96.1%; in the assay on PC-3 prostate it was 91.8%. Further, the growth in the assay with SK-MEL-5 melanoma was 98.4%; with UACC-62 melanoma, 84.4%; in the assay with LOX IMVI melanoma, -68.8% (active); with SK-MEL-28 melanoma, 79.8%; with SK-MEL-2 melanoma, 86.3%; in the assay on EKVX NSCLC, 91.8%. Further, the growth is 67.4% in the assay on SN12C renal; 54.1% in the assay with UO-31 renal; 93.1% with TK-10 renal; -91.8% (active) with ACHN renal; 41.8% in the assay on CAKI-1 renal; 102% in the assay on A498 renal. The growth in the assay with MOLT-4 leukemia was 2.92% (active).
Turning to `O=S(=O)(NCCCNc1nccc(-c2[nH]c(-c3ccccc3)nc2-c2ccc(F)c(O)c2)n1)c1ccc(C(F)(F)F)cc1`, the growth with HCT-15 colon was 38.1%; in the assay on HT29 colon, 94.9%; with SNB-75 CNS, -0.845% (active); in the assay with SNB-19 CNS it was 43.2%; in the assay on U251 CNS, 33.5%; with PC-3 prostate it was 40.8%. For the same molecule, the growth in the assay on SK-MEL-5 melanoma was -0.786% (active); in the assay on UACC-62 melanoma, 2.32% (active); with LOX IMVI melanoma it was 46.3%; in the assay with SK-MEL-28 melanoma, 30.1%; with SK-MEL-2 melanoma it was 18.8%; with EKVX NSCLC it was 69.7%. The growth is 67.7% in the assay on SN12C renal; 91.4% with UO-31 renal; 95.7% in the assay on TK-10 renal; 58.7% in the assay on ACHN renal; 40.5% with CAKI-1 renal; 4.62% (active) with CCRF-CEM leukemia. Also, the growth in the assay on MOLT-4 leukemia is 17.2%.
`O=[N+]([O-])c1ccc(NC(=S)NNC(=S)Nc2ccc(F)cc2)cc1`: the growth is 61.7% with HCT-15 colon; 98% in the assay on HT29 colon; 103% in the assay on SNB-75 CNS; 94.4% in the assay with SNB-19 CNS; 90.5% in the assay on U251 CNS; 76.5% in the assay with PC-3 prostate. In addition, the growth in the assay with SK-MEL-5 melanoma is 89.9%; in the assay with UACC-62 melanoma it was 58.8%; in the assay on LOX IMVI melanoma, 72.3%; in the assay on SK-MEL-28 melanoma, 98.4%; in the assay on SK-MEL-2 melanoma, 105%; in the assay on EKVX NSCLC, 94.8%. In addition, the growth in the assay with SN12C renal is 90.7%; in the assay on UO-31 renal it was 70.2%; in the assay on TK-10 renal, 103%; with ACHN renal, 78.9%; with CAKI-1 renal, 68.7%; with A498 renal, 81.4%. For the same molecule, the growth in the assay on MOLT-4 leukemia is 80.8%.
